Values joined by “and” are separate entries in the source; they are usually repeats but may differ in a detail not shown here. Equal entries are not always repeated. About 79,000 compounds went through this panel and 15% of them were active in at least one assay; those are over-represented in the sample as a whole. Where a structure was tested more than once in an assay, its records may differ in their call. Active and inactive are the calls of the source. No stated cut-off is given here; in the data, active means growth inhibition above about 70%; inactive means the rest.
Experiments:
[1] = NCI Yeast Anticancer Drug Screen. Data for the rad52 strain (AID 147);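 further: 0% = growth of vehicle-treated control cultures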; conditions: S. cerevisiae rad52 mutant growth inhibition, stronger effect = higher value
Method in brief: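 Growth of repair-deficient yeast cells was compared between compound-treated and vehicle-treated cultures to give percent inhibition.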

[2] = NCI Yeast Anticancer Drug Screen. Data for the wt1 strain (AID 149);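 further: 0% = growth of vehicle-treated wt1 cultures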; conditions: S. cerevisiae wt1 strain (SPY 50644) growth inhibition, stronger effect = higher value
Method in brief: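 wt1 strain grown with compound or vehicle; inhibition taken from the growth difference.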

[3] = NCI Yeast Anticancer Drug Screen. Data for the rad50EPP+ strain (AID 151);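 further: 0% = growth of vehicle-treated control cultures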; conditions: S. cerevisiae rad50 mutant strain, stronger effect = higher value
Method in brief: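 Measured: growth inhibition of rad50EPP+ yeast. Reference: vehicle-treated controls. Screen uses strains with defined genetic alterations in DNA damage repair or cell cycle control.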

[4] = NCI Yeast Anticancer Drug Screen. Data for the rad50 strain (AID 155);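 further: 0% = growth of vehicle-only cultures of the same strain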; conditions: S. cerevisiae rad50 strain growth inhibition, stronger effect = higher value
Method in brief: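 DNA repair mutant yeast, compound exposure, growth read-out; inhibition is taken relative to vehicle.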

[5] = NCI Yeast Anticancer Drug Screen. Data for the mec2-1 strain (AID 157); conditions: S. cerevisiae mec2-1 strain, stronger effect = higher value
Method in brief: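 Compounds were applied to mec2-1 yeast cells. Their growth was then compared with that of vehicle-treated cultures to give growth inhibition.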

[6] = NCI Yeast Anticancer Drug Screen. Data for the rad14 strain (AID 159);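 further: 0% = growth of vehicle-treated control cultures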; conditions: S. cerevisiae rad14 strain growth inhibition, stronger effect = higher value
Method in brief: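 DNA repair-defective yeast, compound-exposed; % growth inhibition derived by comparison with vehicle-treated controls.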

[7] = NCI Yeast Anticancer Drug Screen. Data for the sgs1 mgt1 strain (AID 161);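 further: 0% = growth of cultures given vehicle only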; conditions: S. cerevisiae sgs1 mgt1 strain, stronger effect = higher value
Method in brief: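 Compounds are added to genetically altered yeast, and growth is compared with cultures given vehicle alone to give percent inhibition.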

[8] = NCI Yeast Anticancer Drug Screen. Data for the cln2 rad14 strain (AID 165);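 further: 0% = growth equal to vehicle treated cultures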; conditions: S. cerevisiae cln2 rad14 strain, stronger effect = higher value
Method in brief: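 Strain: cln2 rad14 yeast, altered in cell cycle control and DNA damage repair. Read-out: growth inhibition vs vehicle.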

[9] = NCI Yeast Anticancer Drug Screen. Data for the bub3 strain (AID 167); conditions: S. cerevisiae bub3 mutant strain, stronger effect = higher value
Method in brief: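 In this screen, a yeast mutant lacking normal mitotic checkpoint function is challenged with compound. Relative growth versus vehicle gives the inhibition value.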

[10] = NCI Yeast Anticancer Drug Screen. Data for the wt2 strain (AID 169);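 further: 0% = growth of vehicle-treated yeast cultures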; conditions: S. cerevisiae wt2 strain growth inhibition, stronger effect = higher value
Method in brief: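 Growth of compound-treated yeast is measured and expressed as inhibition relative to vehicle-only controls.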

[11] = NCI Yeast Anticancer Drug Screen. Data for the mlh1 strain (AID 171);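 further: 0% = growth of vehicle-treated control cultures of the same strain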; conditions: S. cerevisiae mlh1 strain growth inhibition, stronger effect = higher value
Method in brief: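 Test agents were incubated with yeast bearing a defined DNA damage repair or cell cycle control alteration; values are growth inhibition normalised to vehicle-treated cultures.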

[12] = NCI Yeast Anticancer Drug Screen. Data for the sgs1 strain (AID 173);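 further: 0% = growth of vehicle-only control cultures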; conditions: S. cerevisiae sgs1 mutant, stronger effect = higher value
Method in brief: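 Strain with an altered DNA repair or cell cycle pathway exposed to compound. Growth then measured. Value = inhibition versus vehicle control.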

[13] = NCI Yeast Anticancer Drug Screen. Data for the mlh1 rad18 strain (AID 175); conditions: S. cerevisiae mlh1 rad18 strain growth inhibition, stronger effect = higher value
Method in brief: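 A repair-deficient yeast strain is exposed to test compound, and growth is scored relative to vehicle-treated controls.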

[14] = NCI Yeast Anticancer Drug Screen. Data for the rad18 strain (AID 177); conditions: S. cerevisiae rad18 mutant growth inhibition, stronger effect = higher value
Method in brief: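 DNA-repair-defective yeast; compound treatment; growth inhibition scored against vehicle.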

[15] = NCI Yeast Anticancer Drug Screen. Data for the mgt1 strain (AID 153); conditions: S. cerevisiae mgt1 mutant growth inhibition, stronger effect = higher value
Method in brief: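 Compounds were applied to mgt1 mutant yeast, and growth was then compared against vehicle-treated control cultures to give percent inhibition.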

[16] = NCI Yeast Anticancer Drug Screen. Data for the CLN2oe strain (AID 163);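 further: 0% = growth of vehicle-only control cultures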; conditions: S. cerevisiae CLN2oe strain, stronger effect = higher value
Method in brief: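 Cells of an engineered yeast line with disturbed cell-cycle regulation are treated with compound. Inhibition of growth is then calculated relative to the vehicle-treated reference.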

[17] = at 5.0 µM (retest, dose inferred, filed as 0.5)
[18] = at 50.0 µM (retest, dose inferred, filed as 5.0)

Measured: growth inhibition

COc1ccc2c(c1)n([O-])c1ccccc1[n+]2=O
5% (inactive) and 73% (active): [7]; [17]
66% (inactive) and 91% (active): [4]; [17]
active: [1]; at 11.0 µM 86% | [1]; at 33.0 µM 95% | [1]; at 100.0 µM 97% | [3]; at 3.7 µM 72% | [3]; at 11.0 µM 93% | [3]; at 33.0 µM 97% | [3]; at 100.0 µM 98% | [4]; at 11.0 µM 91% | [4]; at 33.0 µM 95% | [4]; [18] 95% and 98% | [4]; at 100.0 µM 98% | [5]; [18] 75% and 99% | [5]; at 100.0 µM 93% | [6]; at 100.0 µM 95% | [7]; [18] 71% and 99% | [8]; [18] 90% and 97% | [8]; at 50.0 µM 96.3% | [9]; [18] 85% and 99% | [9]; at 50.0 µM 95.3% | [9]; at 100.0 µM 91% | [10]; at 100.0 µM 77% | [11]; at 100.0 µM 90% | [12]; at 33.0 µM 76% | [12]; at 100.0 µM 95% | [13]; [18] 93% and 98% | [14]; at 3.7 µM 75% | [14]; at 11.0 µM 93% | [14]; at 33.0 µM 97% | [14]; at 100.0 µM 96%
inactive: [1]; at 1.2 µM 16% | [1]; at 3.7 µM 48% | [2]; at 1.2 µM 0% | [2]; at 3.7 µM 2% | [2]; at 11.0 µM 9% | [2]; at 33.0 µM 24% | [2]; at 100.0 µM 69% | [3]; at 1.2 µM 34% | [4]; at 1.2 µM 18% | [4]; at 3.7 µM 33% | [4]; at 50.0 µM -18.6% | [5]; at 1.2 µM 3% | [5]; at 3.7 µM 7% | [5]; [17] 15% and 27% | [5]; at 11.0 µM 19% | [5]; at 33.0 µM 50% | [5]; at 50.0 µM 50.2% | [6]; at 1.2 µM 6% | [6]; at 3.7 µM 12% | [6]; at 11.0 µM 25% | [6]; at 33.0 µM 56% | [7]; at 50.0 µM -13.2% | [8]; [17] 6% and 22% | [9]; at 1.2 µM 3% | [9]; at 3.7 µM 4% | [9]; [17] 6% and 10% | [9]; at 11.0 µM 14% | [9]; at 33.0 µM 60% | [10]; at 1.2 µM -2% | [10]; at 3.7 µM 11% | [10]; at 11.0 µM 11% | [10]; at 33.0 µM 26% | [11]; at 1.2 µM 0% | [11]; at 3.7 µM 3% | [11]; at 11.0 µM 12% | [11]; at 33.0 µM 38% | [12]; at 1.2 µM 5% | [12]; at 3.7 µM 18% | [12]; at 11.0 µM 41% | [13]; at 50.0 µM 6.8% | [14]; at 1.2 µM 39%
17% (inactive) and 81% (active): [13]; [17]

CCOC(=O)C#Cc1ccc([N+](=O)[O-])cc1
inactive: [1]; at 1.2 µM 0% | [1]; at 3.7 µM -1% | [1]; at 11.0 µM -6% | [1]; at 33.0 µM 3% | [1]; at 100.0 µM 17% | [2]; at 1.2 µM 2% | [2]; at 3.7 µM 1% | [2]; at 11.0 µM 3% | [2]; at 33.0 µM 8% | [2]; at 100.0 µM 25% | [15]; at 1.2 µM 1% | [15]; at 3.7 µM -4% | [15]; at 11.0 µM -6% | [15]; at 33.0 µM 5% | [15]; at 100.0 µM 12% | [4]; at 1.2 µM 0% | [4]; at 3.7 µM 4% | [4]; [17] 15% | [4]; at 11.0 µM 3% | [4]; at 33.0 µM 18% | [4]; [18] 50% | [4]; at 100.0 µM 46% | [5]; at 1.2 µM 4% | [5]; at 3.7 µM -5% | [5]; [17] 12% | [5]; at 11.0 µM 7% | [5]; at 33.0 µM -1% | [5]; [18] 36% | [5]; at 100.0 µM 6% | [7]; [17] 31% | [7]; at 50.0 µM 50.5% | [8]; [17] -43% | [8]; [18] -7% | [9]; at 1.2 µM -10% | [9]; at 3.7 µM -24% | [9]; [17] -10% | [9]; at 11.0 µM -1% | [9]; at 33.0 µM 1% | [9]; [18] 28% | [9]; at 100.0 µM -8% | [11]; at 1.2 µM -4% | [11]; at 3.7 µM -3% | [11]; at 11.0 µM -10% | [11]; at 33.0 µM -21% | [11]; at 100.0 µM -5% | [13]; [17] -20% | [13]; [18] 63% | [14]; at 1.2 µM -1% | [14]; at 3.7 µM -2% | [14]; at 11.0 µM 0% | [14]; at 33.0 µM 15% | [14]; at 100.0 µM 64%
active: [4]; at 50.0 µM 96% | [5]; at 50.0 µM 95% | [7]; [18] 72% | [8]; at 50.0 µM 96.8% | [9]; at 50.0 µM 95.5% | [13]; at 50.0 µM 96.8%

CCCCc1nnc(NS(=O)(=O)c2ccc(C)cc2)s1
inactive: [1]; at 1.2 µM -14% | [1]; at 3.7 µM -20% | [1]; at 11.0 µM -3% | [1]; at 33.0 µM 37% | [3]; at 1.2 µM -29% | [3]; at 3.7 µM -34% | [3]; at 11.0 µM -30% | [3]; at 33.0 µM -21% | [3]; at 100.0 µM -35% | [15]; at 1.2 µM -25% | [15]; at 3.7 µM -28% | [15]; at 11.0 µM -12% | [15]; at 33.0 µM 25% | [4]; at 1.2 µM -15% | [4]; at 3.7 µM -13% | [4]; [17] 48% | [4]; at 11.0 µM 0% | [4]; at 33.0 µM 45% | [5]; at 1.2 µM -21% | [5]; at 3.7 µM -19% | [5]; at 11.0 µM -3% | [5]; at 33.0 µM 31% | [5]; at 50.0 µM 50.3% | [6]; at 1.2 µM -51% | [6]; at 3.7 µM -45% | [6]; at 11.0 µM -34% | [6]; at 33.0 µM 6% | [7]; [17] -24% | [7]; [18] 31% | [16]; at 1.2 µM 0% | [16]; at 3.7 µM 2% | [16]; at 11.0 µM 15% | [16]; at 33.0 µM 20% | [8]; [17] 35% | [8]; [18] 56% | [8]; at 50.0 µM 49.5% | [9]; at 1.2 µM -4% | [9]; at 3.7 µM 9% | [9]; [17] 27% | [9]; at 11.0 µM 15% | [9]; at 33.0 µM 47% | [9]; [18] 61% | [9]; at 50.0 µM 68.2% | [10]; at 1.2 µM -28% | [10]; at 3.7 µM -22% | [10]; at 11.0 µM -10% | [10]; at 33.0 µM 20% | [11]; at 1.2 µM -32% | [11]; at 3.7 µM -43% | [11]; at 11.0 µM -24% | [11]; at 33.0 µM 23% | [12]; at 1.2 µM -13% | [12]; at 3.7 µM -22% | [12]; at 11.0 µM -6% | [12]; at 33.0 µM 31% | [13]; at 50.0 µM 59.1% | [14]; at 1.2 µM -12% | [14]; at 3.7 µM 4% | [14]; at 11.0 µM 15% | [14]; at 33.0 µM 36%
active: [1]; at 100.0 µM 83% | [15]; at 100.0 µM 85% | [4]; [18] 94% | [4]; at 50.0 µM 72% | [4]; at 100.0 µM 86% | [5]; [17] 70% | [5]; [18] 94% | [5]; at 100.0 µM 81% | [6]; at 100.0 µM 82% | [7]; at 50.0 µM 72% | [16]; at 100.0 µM 87% | [9]; at 100.0 µM 85% | [10]; at 100.0 µM 80% | [11]; at 100.0 µM 74% | [12]; at 100.0 µM 80% | [13]; [17] 77% | [13]; [18] 99% | [14]; at 100.0 µM 86%

Source: PubChem BioAssay (NCI)
